Results filed as inconclusive are left out. Where a call stands in place of a potency, no number is given. Active and inactive are the calls of the source. Calls follow the shape of the full dose curve.

Chain of Beta-2 adrenergic receptor (Homo sapiens) (P07550 whole entry, looked up): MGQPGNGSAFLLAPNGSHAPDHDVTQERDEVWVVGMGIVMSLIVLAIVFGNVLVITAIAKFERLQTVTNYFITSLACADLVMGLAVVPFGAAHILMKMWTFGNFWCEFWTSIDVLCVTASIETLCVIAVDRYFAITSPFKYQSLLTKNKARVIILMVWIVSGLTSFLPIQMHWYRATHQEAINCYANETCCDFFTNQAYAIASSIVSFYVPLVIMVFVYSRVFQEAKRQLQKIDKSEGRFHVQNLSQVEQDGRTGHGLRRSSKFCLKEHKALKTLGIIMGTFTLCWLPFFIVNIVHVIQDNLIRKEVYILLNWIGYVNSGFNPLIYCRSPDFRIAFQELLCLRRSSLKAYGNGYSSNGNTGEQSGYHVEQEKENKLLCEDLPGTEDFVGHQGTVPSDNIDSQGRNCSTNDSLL

The experiment addresses Beta-2 adrenergic receptor (Homo sapiens) (UniProt P07550). The experiment in a line: Adrenergic beta2 receptor (ADRB2) small molecule agonists, cell-based qHTS assay (AID 1963593). To be noted: CHO-ADRB2 cells, cAMP HTRF, 30 min; series mostly up to 42.5 µM. The text has this:
National Center for Advancing Translational Sciences [NCATS]
Division of Preclinical Innovation [DPI]
U.S. Environmental Protection Agency [EPA]
National Institutes of Environmental Health Sciences [NIEHS]
National Toxicology Program [NTP]
U.S. Food and Drug Administration [FDA]
Beta adrenergic receptors (Beta-ARs) belong to the G-protein coupled receptor (GPCR) superfamily, includes three subtypes - beta1, beta2, and beta3. Beta1-AR is the predominant receptor subtype expressed in the heart, and beta2-AR is expressed in the kidney, lung, blood vessel and in the heart, and beta3 is found in the adipocytes. Beta1 and 2 ARs couple to Gs protein and elevate cyclic adenosine mono phosphate (cAMP), which activates protein kinase A and leads to the downstream signaling responsible for the physiological actions. Beta-AR agonists or antagonists are the most prescribed therapeutic agents for heart failure and asthma, and these were one of the first target receptors for the rational drug design. Tox21 10K compound library was screened using the cAMP-Gs dynamic assay (Cisbio Bioassays, Shelton, CT) to identify agonists/antagonists of the Gs-coupled human adrenergic, beta2 receptor (ADRB2) in the CHO-ADRB2 cell line (Codex BioSolutions, Inc. Gaithersburg, MD), which stably over-expresses ADRB2. The principle of cAMP-Gs dynamic assay is based on HTRF technology, which facilitates the fluorescence resonance energy transfer (FRET) between donor Europium cryptate and acceptor d2-labeled cAMP. The cAMP generated within cells competes with the red acceptor, d2-labled cAMP, for binding to the monoclonal anti-cAMP-cryptate (Europium donor). An increase in intracellular cAMP leads to the disruption of FRET signal, and the signal is inversely proportional to the cAMP concentration. Isoproterenol HCl (Sigma-Aldrich, St. Louis, MO) was used as a positive control in the screening.
Tox21 Assay Protocol Summary:
CHO-ADRB2 cells were dispensed at 1,000/well in 4uL assay medium into white/solid 1536-well plates (Greiner Bio-One North America Inc., Monroe, NC) using a Multidrop Combi dispenser (ThermoFisher Scientific, Waltham, MA). The assay plates were incubated at 37C and 5% CO2 for an overnight (18-20hr). Then positive control and test compounds dissolved in DMSO were transferred to the assay plates at 23nL using a Pintool station (Wako, San Diego, CA). Following the compound and positive control transfer, 1uL stimulation mix containing 100uM IBMX and 25uM Ro-20-1724 was added to each well of the assay plates using BioRAPTR Flying Reagent Dispenser (FRD, Beckman Coulter, Brea, CA). The assay plates were incubated at room temperature for 0.5hr. Then 2.5ul each d2-labled cAMP and anti-cAMP-cryptate solutions were added separately to each well of the assay plates using an FRD and the assay plates were incubated at room temperature for 1hr.
On the technique in general: Quantitative high-throughput screening tests each substance at several concentrations.
In the case of `CCC(C)c1nccnc1OC` (stereo not given), the Potency entry was “inactive”.
Consider `CC(C)NCCCC1(C(N)=O)c2ccccc2-c2ccccc21`, for which the Potency entry is “inactive”.
Regarding `Cc1cccc(C(C)(C)C)c1O`, the Potency result is “inactive”.
To `CC(C(=O)O)c1cccc(Oc2ccccc2)c1` (stereo not given) belongs “inactive”.
For the compound `CCN1CCC[C@H]1CNC(=O)c1cc(S(N)(=O)=O)ccc1OC`, the Potency entry is “inactive”.
To `Cc1ccc(S)cc1` belongs “inactive”; to `O=C(Oc1ccccc1C(=O)O)c1ccccc1O`, “inactive”; to `Brc1ccc(-c2ccccc2)cc1`, “inactive”.
For `O=C(O)CCSCCC(=O)O`, the Potency result is “inactive”.
To `C=CCOc1nc(OCC=C)nc(OCC=C)n1` belongs “inactive”.
Under `CCCCCCCCc1ccc(S(=O)(=O)O)cc1` stands “inactive”; under `Cc1cc(CC(=O)O)c(C)n1-c1ccc(Cl)cc1`, “inactive”.
To `C/C=C\C/C=C/CCCCCCCCOC(C)=O` belongs “inactive”; to `CC(CC(C#N)(c1ccccc1)C(C)C)N(C)C` (stereo not given), “inactive”.
In the case of `CC(C)=CCC1C(=O)N(c2ccccc2)N(c2ccccc2)C1=O`, the Potency result is “inactive”.
To `CC(C)Cc1ccc(C(C)C(=O)OCc2ccccn2)cc1` (stereo not given) belongs “inactive”; to `Nc1ccc(Cl)c([N+](=O)[O-])c1`, “inactive”.
To `CC(C)[C@H](N)C(=O)OCCOCn1cnc2c(=O)[nH]c(N)nc21` belongs “inactive”.
In the case of `O=C(OCCN1CCOCC1)c1cccnc1Nc1cccc(C(F)(F)F)c1`, the Potency entry was “inactive”.
As for `C[C@@]12C(=O)OC(=O)[C@]1(C)C1CCC2O1`, the Potency result is “inactive”.
To `CCCCCCCCOc1ccc(C(=O)O)cc1` belongs “inactive”.
To `CCC(C)CCCC(C)(C)O` (stereo not given) belongs “inactive”; to `CCCCCCCCCCCCOC(=O)c1ccc(O)cc1`, “inactive”.
To `CCCOc1ccc(C(=O)OCCN(CC)CC)cc1N` belongs “inactive”; to `CCc1ccc(CC)cc1`, “inactive”.
For `CCn1cc(C(=O)O)c(=O)c2cc(F)c(N3CCNCC3)cc21`, the Potency entry was “inactive”.
To `CCOC(=O)C1CC(=O)C(=C(O)C2CC2)C(=O)C1` (stereo not given) belongs “inactive”; to `CCCCCCCCCCCCN1CCOCC1`, “inactive”; to `O=C(Nc1ccccc1)c1cc([N+](=O)[O-])ccc1Cl`, “inactive”.
To `CN(C)CCOC1=Cc2ccccc2Sc2ccc(Cl)cc21` belongs “inactive”; to `CC(C)=CCOC(=O)c1ccccc1`, “inactive”.
Under `Cc1cc(C(=O)O)ccc1[N+](=O)[O-]` stands “inactive”; under `CCN(CC)CCNc1ccc(CNC=O)c2sc3ccc(OC)cc3c(=O)c12`, “inactive”; under `O=C(c1ccc(F)cc1)C1CCN(CCn2c(=O)[nH]c3ccccc3c2=O)CC1`, “inactive”.
Take `Cc1ccccc1C(=O)Nc1ccc(C(=O)N2CCCC(N(C)C)c3ccccc32)cc1` (stereo not given): the Potency entry was “inactive”.
For `CNCc1ccccc1`, the Potency result is “inactive”.
Consider `C[C@@H]1C[C@H]2[C@@H]3CCC4=CC(=O)C=C[C@]4(C)[C@@]3(F)[C@@H](O)C[C@]2(C)[C@H]1C(=O)CO`, for which the Potency entry is “inactive”.
Take `CCN1CC(CCN2CCOCC2)C(c2ccccc2)(c2ccccc2)C1=O` (stereo not given): the Potency result was “inactive”.
With `Oc1cccc2[nH]ccc12`, the Potency result is “inactive”.
To `CCOC(=O)c1cccnc1` belongs “inactive”.

(Values after PubChem BioAssay (Tox21).)
